Our source for the AC50 and outcome values is PubChem BioAssay (EPA / NIEHS).

The target of assay [1] is human Adenosine A2a Receptor (AdoRA2a), ADORA2A (gene 135) (UniProt P29274). The experiment in a line: NVS_GPCR_hAdoRA2a: NovaScreen (NVS) G Protein-Coupled Receptor Assay for human Adenosine A2a Receptor (AdoRA2a) (AID 2283256). An outline of the steps: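 Radioligand displacement on HEK293-derived membrane protein, cell-free; filter-based scintillation counting 1.5 hours after dosing, loss of signal vs DMSO. Single-point duplicate screen at 25 uM, actives retested in concentration series.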
Sequence of human Adenosine A2a Receptor (AdoRA2a), ADORA2A (gene 135) (P29274 whole entry, looked up): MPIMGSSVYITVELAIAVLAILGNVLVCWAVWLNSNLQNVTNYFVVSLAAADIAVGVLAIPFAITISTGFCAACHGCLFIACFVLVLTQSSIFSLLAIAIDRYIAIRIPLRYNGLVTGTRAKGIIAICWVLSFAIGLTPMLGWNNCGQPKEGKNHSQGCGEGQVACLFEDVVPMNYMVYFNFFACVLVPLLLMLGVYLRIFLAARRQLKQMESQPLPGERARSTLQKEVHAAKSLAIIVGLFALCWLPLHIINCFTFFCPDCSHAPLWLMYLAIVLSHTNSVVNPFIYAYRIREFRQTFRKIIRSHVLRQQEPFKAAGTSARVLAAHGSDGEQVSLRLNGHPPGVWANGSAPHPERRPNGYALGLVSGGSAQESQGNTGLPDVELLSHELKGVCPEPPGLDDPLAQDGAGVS

In assay [2] the test system is guinea pig Muscarinic, Peripheral (Mperiperal) Receptor, Non-selective Binding, gene 100379235. The assay is described as follows: NVS_GPCR_gMPeripheral_NonSelective: NovaScreen (NVS) G Protein-Coupled Receptor Assay for guinea pig Muscarinic, Peripheral (Mperiperal) Receptor, Non-selective Binding (AID 2283250). An outline of the steps:
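Guinea pig bladder membranes, radioligand binding read 1 h after dosing by filter scintillation counting; loss of signal vs DMSO. Primary duplicate screen at 25 uM, then concentration-response up to 50 uM.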

In assay [3] the target is guinea pig Opioid, Kappa 1 Receptor (OpiateK), OPRK1 (gene 100135587) (UniProt P41144). The experiment in a line: NVS_GPCR_gOpiateK: NovaScreen (NVS) G Protein-Coupled Receptor Assay for guinea pig Opioid, Kappa 1 Receptor (OpiateK) (AID 2283252).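 Note: active means reduced radioligand binding relative to DMSO.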 The essentials: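 Guinea pig cerebellar membranes, radioligand displacement with filter-based scintillation counting, 2 h after dosing. Primary screen single concentration 25 uM in duplicate; actives retested in concentration series; loss of binding fitted versus DMSO.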
Sequence of guinea pig Opioid, Kappa 1 Receptor (OpiateK), OPRK1 (gene 100135587) (P41144 whole entry, looked up): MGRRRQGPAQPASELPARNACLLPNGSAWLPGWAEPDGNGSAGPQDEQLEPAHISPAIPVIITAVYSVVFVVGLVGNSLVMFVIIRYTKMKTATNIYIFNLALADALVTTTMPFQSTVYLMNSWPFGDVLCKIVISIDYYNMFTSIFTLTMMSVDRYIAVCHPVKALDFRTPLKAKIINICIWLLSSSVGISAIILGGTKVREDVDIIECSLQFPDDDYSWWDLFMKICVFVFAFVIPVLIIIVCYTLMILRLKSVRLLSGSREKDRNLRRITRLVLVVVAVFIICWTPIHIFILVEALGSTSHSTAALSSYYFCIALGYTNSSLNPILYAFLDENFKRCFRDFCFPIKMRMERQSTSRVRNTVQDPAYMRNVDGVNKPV

Assay [4] has as its target Type-1 angiotensin II receptor (Homo sapiens) (UniProt P30556). The assay is described as follows: NVS_GPCR_hAT1: NovaScreen (NVS) G Protein-Coupled Receptor Assay for human Angiotensin II receptor type 1 (AT1) (AID 2283263). The essentials:
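Membranes from KAN-TS cells; radioligand competitive displacement, 3 h, filtration and scintillation counting. Single-point duplicate screen at 25 uM, then concentration-response up to 50 uM for hits; loss of signal fitted versus DMSO.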

The subject of assay [5] is rat Monoamine Oxidase, MAO-A, Central (MAOAC), gene 29253. The experiment in a line: NVS_ENZ_rMAOAC: NovaScreen (NVS) Enzymatic Assay for rat Monoamine Oxidase, MAO-A, Central (MAOAC) (AID 2283243).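 Note: potency refers to inhibition seen as signal drop below DMSO baseline.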 The essentials: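 Rat brain tissue extract used as enzyme source in a cell-free radiometric assay, read by scintillation counting 1.5 hours after dosing. Loss of signal relative to DMSO baseline scored; primary screen at 25 uM in duplicate, actives followed up in concentration series.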

The target in assay [6] is human Serotonin, 5-Hydroxytryptamine Receptor 6 (5HT6), HTR6 (gene 3362) (UniProt P50406). The assay is described as follows: NVS_GPCR_h5HT6: NovaScreen (NVS) G Protein-Coupled Receptor Assay for human Serotonin, 5-Hydroxytryptamine Receptor 6 (5HT6) (AID 2283253). The essentials:
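Radioligand binding to 5HT6 in HEK293-derived membranes, cell-free, 1 h after dosing; bound ligand measured by filter-based scintillation counting. Primary screen in duplicate at 25 uM; actives retested in concentration series.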

Assay [7] has as its target Adenosine receptor A1 (Bos taurus) (UniProt P28190). The experiment in a line: NVS_GPCR_bAdoR_NonSelective: NovaScreen (NVS) G Protein-Coupled Receptor Assay for bovine Adenosine Receptor (AdoR), Non-selective Binding (AID 2283244). An outline of the steps: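 Bovine striatal membranes, radioligand displacement binding, 1 h after dosing, filter-based scintillation counting. Screened in duplicate at 25 uM, then concentration-response up to 50 uM; loss of specific binding relative to DMSO.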

For assay [8], the target named is human Adenosine A1 Receptor (AdoRA1), ADORA1 (gene 134) (UniProt P30542). The assay is described as follows: NVS_GPCR_hAdoRA1: NovaScreen (NVS) G Protein-Coupled Receptor Assay for human Adenosine A1 Receptor (AdoRA1) (AID 2283254). The essentials: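 Hum. cortical membranes + radioligand, cmpd 1 h; filtration, scintillation count. Readout = decrease vs DMSO. Primary 25 uM dup; hits → conc. series.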
Sequence of human Adenosine A1 Receptor (AdoRA1), ADORA1 (gene 134) (P30542 whole entry, looked up): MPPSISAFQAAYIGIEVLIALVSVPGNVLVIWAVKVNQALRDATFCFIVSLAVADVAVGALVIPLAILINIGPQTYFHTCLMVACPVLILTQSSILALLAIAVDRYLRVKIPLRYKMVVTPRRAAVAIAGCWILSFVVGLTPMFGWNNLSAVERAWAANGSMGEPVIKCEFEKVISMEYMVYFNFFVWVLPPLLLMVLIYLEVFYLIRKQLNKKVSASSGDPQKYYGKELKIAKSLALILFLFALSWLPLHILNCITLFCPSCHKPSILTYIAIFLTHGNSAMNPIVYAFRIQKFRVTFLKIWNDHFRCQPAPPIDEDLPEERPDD

Assay [9] deals with human Serotonin, 5-Hydroxytryptamine Receptor 7 (5HT7), HTR7 (gene 3363) (UniProt P34969). The assay is described as follows: NVS_GPCR_h5HT7: NovaScreen (NVS) G Protein-Coupled Receptor Assay for human Serotonin, 5-Hydroxytryptamine Receptor 7 (5HT7) (AID 2283255).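 Note: hits reduce specific radioligand binding relative to DMSO.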 The essentials:
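Radioligand displacement on membranes from CHO cells expressing human 5HT7, 1 h incubation, filter-based scintillation counting. Primary screen used a single 25 uM concentration in duplicate; actives were followed up in concentration series.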

For assay [10], the target named is human Dopamine Receptor D4.4 (DRD4.4), DRD4 (gene 1815) (UniProt P21917). The assay is described as follows: NVS_GPCR_hDRD4.4: NovaScreen (NVS) G Protein-Coupled Receptor Assay for human Dopamine Receptor D4.4 (DRD4.4) (AID 2283264). The essentials: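 Radioligand displacement on human DRD4.4 from CHO-derived membranes, 1 hour incubation, bound counts read by filtration and scintillation. Primary screen in duplicate at 25 uM; actives followed up in concentration series.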
Sequence of human Dopamine Receptor D4.4 (DRD4.4), DRD4 (gene 1815) (P21917 whole entry, looked up): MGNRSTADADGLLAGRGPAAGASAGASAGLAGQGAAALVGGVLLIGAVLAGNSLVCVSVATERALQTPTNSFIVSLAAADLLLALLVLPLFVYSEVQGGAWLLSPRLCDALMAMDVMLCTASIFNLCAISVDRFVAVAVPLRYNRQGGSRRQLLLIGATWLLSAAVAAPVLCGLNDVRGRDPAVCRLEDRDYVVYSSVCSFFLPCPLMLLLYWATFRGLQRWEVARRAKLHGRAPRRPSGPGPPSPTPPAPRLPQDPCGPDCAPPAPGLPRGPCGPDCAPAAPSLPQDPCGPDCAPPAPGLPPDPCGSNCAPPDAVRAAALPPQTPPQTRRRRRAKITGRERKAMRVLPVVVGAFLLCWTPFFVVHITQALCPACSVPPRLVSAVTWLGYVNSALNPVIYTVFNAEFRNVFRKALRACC

Assay [11] concerns the target guinea pig Leukotriene D4 Receptor (LTD4), CYSLTR1 (gene 100135514) (UniProt Q2NNR5). The assay is described as follows: NVS_GPCR_gLTD4: NovaScreen (NVS) G Protein-Coupled Receptor Assay for guinea pig Leukotriene D4 Receptor (LTD4) (AID 2283248). An outline of the steps: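 Radioligand displacement on guinea pig lung membranes, 1 h incubation, filtration and scintillation counting; DMSO as negative control. Duplicate 25 uM primary screen, then singleton concentration-response up to 50 uM.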

Assay [12] is described as follows: NVS_GPCR_bNPY_NonSelective: NovaScreen (NVS) G Protein-Coupled Receptor Assay for bovine Neuropeptide Y (NPY) Receptor, Non-selective Binding (AID 2283245). An outline of the steps:
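Bovine hippocampal membranes incubated 1 hour with radioligand and test chemical. Bound ligand measured by filter-based scintillation counting. Single-concentration screen at 25 uM in duplicate, then concentration-response up to 50 uM.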

In assay [13] the test system is guinea pig Leukotriene B4 Receptor (LTB4), gene 100379538. The experiment in a line: NVS_GPCR_gLTB4: NovaScreen (NVS) G Protein-Coupled Receptor Assay for guinea pig Leukotriene B4 Receptor (LTB4) (AID 2283247). The essentials: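 Radioligand displacement on guinea pig spleen membranes, filter-based scintillation counting 2 h after dosing. Primary duplicate single point at 25 uM; hits over threshold (e.g. 30% inhibition) run in concentration-response up to 50 uM, DMSO baseline.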

For assay [14], the target named is human Adrenergic, Beta 3 Receptor (Adrb3), ADRB3 (gene 155) (UniProt P13945). The assay is described as follows: NVS_GPCR_hAdrb3: NovaScreen (NVS) G Protein-Coupled Receptor Assay for human Adrenergic, Beta 3 Receptor (Adrb3) (AID 2283262). An outline of the steps: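 Membranes from SK-N-MC cells pretreated with isoproterenol and 8-bromo-cAMP were used in a radioligand competitive displacement binding assay. Binding was read by filter-based scintillation counting 1 hour after dosing. Primary screening was in duplicate at 25 uM, with concentration series in follow-up.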
Sequence of human Adrenergic, Beta 3 Receptor (Adrb3), ADRB3 (gene 155) (P13945 whole entry, looked up): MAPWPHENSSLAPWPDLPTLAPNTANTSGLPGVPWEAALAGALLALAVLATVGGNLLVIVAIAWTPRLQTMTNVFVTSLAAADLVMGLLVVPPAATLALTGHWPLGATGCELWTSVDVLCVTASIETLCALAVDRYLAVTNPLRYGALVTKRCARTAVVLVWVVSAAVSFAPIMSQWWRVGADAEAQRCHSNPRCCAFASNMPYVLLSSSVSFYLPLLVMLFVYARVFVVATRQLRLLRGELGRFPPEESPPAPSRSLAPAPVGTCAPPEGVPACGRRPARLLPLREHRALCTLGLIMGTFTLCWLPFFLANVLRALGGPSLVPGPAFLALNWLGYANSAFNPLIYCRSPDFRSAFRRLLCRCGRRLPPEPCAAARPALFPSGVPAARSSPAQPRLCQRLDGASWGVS

Results filed as inconclusive are left out. Active and inactive are the calls of the source. Rule for the calls: active = hit-call score of the fitted dose curve at least 0.9, where 1 is the maximum; inconclusive = response in the unintended direction; inactive = score below 0.9.

Sequence of Type-1 angiotensin II receptor (Homo sapiens) (P30556 whole entry, looked up): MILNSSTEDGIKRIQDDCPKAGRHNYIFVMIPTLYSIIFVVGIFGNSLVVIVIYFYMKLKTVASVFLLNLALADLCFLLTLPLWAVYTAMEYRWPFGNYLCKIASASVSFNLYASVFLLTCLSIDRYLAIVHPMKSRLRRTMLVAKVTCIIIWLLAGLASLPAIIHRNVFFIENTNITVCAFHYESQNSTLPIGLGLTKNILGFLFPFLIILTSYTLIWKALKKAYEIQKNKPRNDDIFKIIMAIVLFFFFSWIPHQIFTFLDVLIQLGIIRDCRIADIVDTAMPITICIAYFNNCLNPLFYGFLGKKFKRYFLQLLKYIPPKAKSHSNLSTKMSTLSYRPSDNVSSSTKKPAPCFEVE
Sequence of Adenosine receptor A1 (Bos taurus) (P28190 whole entry, looked up): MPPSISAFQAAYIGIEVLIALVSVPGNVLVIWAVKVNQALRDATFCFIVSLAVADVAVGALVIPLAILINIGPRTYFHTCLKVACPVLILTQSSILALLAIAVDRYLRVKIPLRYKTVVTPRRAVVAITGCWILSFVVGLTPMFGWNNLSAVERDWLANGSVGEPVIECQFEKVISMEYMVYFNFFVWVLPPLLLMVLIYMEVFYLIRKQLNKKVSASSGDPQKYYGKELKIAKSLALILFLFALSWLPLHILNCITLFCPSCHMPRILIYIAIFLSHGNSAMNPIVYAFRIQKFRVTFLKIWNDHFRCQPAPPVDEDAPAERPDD
Sequence of human Serotonin, 5-Hydroxytryptamine Receptor 6 (5HT6), HTR6 (gene 3362) (P50406 whole entry, looked up): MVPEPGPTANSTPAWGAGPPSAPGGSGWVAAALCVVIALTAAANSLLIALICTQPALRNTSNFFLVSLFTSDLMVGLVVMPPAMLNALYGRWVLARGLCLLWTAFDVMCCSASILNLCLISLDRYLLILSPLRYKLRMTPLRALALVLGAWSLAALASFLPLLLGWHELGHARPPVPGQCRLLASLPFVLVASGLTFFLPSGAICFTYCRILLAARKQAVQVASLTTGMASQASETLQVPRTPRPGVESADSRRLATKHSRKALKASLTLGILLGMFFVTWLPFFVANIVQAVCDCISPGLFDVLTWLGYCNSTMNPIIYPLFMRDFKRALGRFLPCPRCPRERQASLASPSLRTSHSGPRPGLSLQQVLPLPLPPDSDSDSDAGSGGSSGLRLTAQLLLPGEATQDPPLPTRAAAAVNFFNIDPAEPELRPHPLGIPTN
Sequence of guinea pig Leukotriene D4 Receptor (LTD4), CYSLTR1 (gene 100135514) (Q2NNR5 whole entry, looked up): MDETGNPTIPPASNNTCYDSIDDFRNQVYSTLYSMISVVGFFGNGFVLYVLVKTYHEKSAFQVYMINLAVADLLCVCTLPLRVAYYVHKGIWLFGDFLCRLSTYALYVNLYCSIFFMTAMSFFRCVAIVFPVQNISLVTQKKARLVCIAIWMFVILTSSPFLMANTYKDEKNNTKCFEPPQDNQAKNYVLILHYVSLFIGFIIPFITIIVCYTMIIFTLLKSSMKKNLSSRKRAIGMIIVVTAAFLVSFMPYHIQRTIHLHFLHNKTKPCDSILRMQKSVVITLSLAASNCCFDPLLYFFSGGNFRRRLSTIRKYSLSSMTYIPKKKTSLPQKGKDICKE
Sequence of human Serotonin, 5-Hydroxytryptamine Receptor 7 (5HT7), HTR7 (gene 3363) (P34969 whole entry, looked up): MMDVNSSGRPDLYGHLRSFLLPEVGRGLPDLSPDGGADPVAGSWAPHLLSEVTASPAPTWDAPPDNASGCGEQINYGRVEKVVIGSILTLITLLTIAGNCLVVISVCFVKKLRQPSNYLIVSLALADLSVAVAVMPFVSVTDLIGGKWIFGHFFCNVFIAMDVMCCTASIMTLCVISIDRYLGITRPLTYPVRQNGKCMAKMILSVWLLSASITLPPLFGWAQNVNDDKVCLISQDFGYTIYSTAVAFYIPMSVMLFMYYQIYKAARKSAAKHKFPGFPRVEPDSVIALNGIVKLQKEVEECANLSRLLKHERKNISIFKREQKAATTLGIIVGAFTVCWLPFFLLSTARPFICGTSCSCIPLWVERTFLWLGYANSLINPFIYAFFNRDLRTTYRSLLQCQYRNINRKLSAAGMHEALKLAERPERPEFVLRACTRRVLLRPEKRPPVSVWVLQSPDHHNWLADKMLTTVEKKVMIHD

As to `O=[N+]([O-])c1cc(C(F)(F)F)c(Cl)c([N+](=O)[O-])c1Nc1ncc(C(F)(F)F)cc1Cl`, the AC50 in [1] is 6.87 µM (active).
Turning to `N#CSCSC#N`, the AC50 in assay [2] was 7.4 µM (active); in assay [3] it was 38.7 µM (active); in [4], 14.9 µM (active).
`CCOC(=O)COc1cc(-c2nn(C)c(OC(F)F)c2Cl)c(F)cc1Cl`: the result in assay [2] was inactive.
For `CCC(=O)Nc1ccc(Cl)c(Cl)c1`, the AC50 in assay [5] is 15.3 µM (active); in assay [6], 7.47 µM (active); in [1], 10 µM (active).
`Cc1cc(C2CC2)nc(Nc2ccccc2)n1`: the AC50 was 25 µM (active) in [7]; 9.57 µM (active) in [8]; 25 µM (active) in [9]; 14.1 µM (active) in [1]; 12.3 µM (active) in assay [10]. For the same compound, the call in assay [2] was inactive.
With `CCOP(=S)(OCC)Oc1cc(C)nc(C(C)C)n1`, the result in assay [11] and in assay [4] was inactive.
On to `COP(=O)(OC)OC(Br)C(Cl)(Cl)Br` (stereo not given), for which the AC50 in assay [7] was 25 µM (active); in assay [11], 0.00229 µM (active); in [3], 33.3 µM (active); in assay [6], 9.88 µM (active); in [4] it was 13.5 µM (active). Moreover, in assay [12], the compound was classed as inactive.
Regarding `CSc1nc(NC(C)C)nc(NC(C)C)n1`, the concentration at half-maximal activity (AC50) in assay [7] is 5.37 µM (active); in [8], 3.54 µM (active); in assay [1] it was 4.59 µM (active).
Regarding `COc1cc(OC)nc(Sc2cccc(Cl)c2C(=O)O)n1`, the compound was called inactive in assay [4].
In the case of `CCOP(=S)(OCC)Oc1ccc([N+](=O)[O-])cc1`, in assay [13], the half-maximal activity concentration (AC50) was 7.9 µM (active).
For the compound `CCNc1nc(Cl)nc(NC(C)(C)C#N)n1`, the values for the AC50 in assay [7], in assay [8] and in [1] were 13.3 µM (active), 4.08 µM (active) and 5.75 µM (active), respectively.
On to `CON=C(C(=O)OC)c1ccccc1CON=C(C)c1cccc(C(F)(F)F)c1`, for which the result in assay [14] was inactive.
Regarding `CCOC(=O)CC(SP(=O)(OC)OC)C(=O)OCC` (stereo not given), the compound was classed as inactive in assay [7], in [2], in assay [8] and in assay [1].

As usually defined, the AC50 is the concentration at which the activity in the assay is half-maximal.
